# Screens (PubChem)
# NOMO-1 viab – STK33 inhibitor candidate reducing NOMO-1 cell viability; NOMO-1 AML viability, CellTiter-Glo luminescence, 72 h; inhibition, % (no concentration beside the values); 37,000 tested, 7.5% active; in the data active = inhibition above about 80%
# Hedgehog inh – Sonic Hedgehog pathway inhibition | Shh-LIGHT2 Gli-luciferase reporter, 30 h | inhibition, % (no concentration beside the values) | 22,000 tested, 2.1% active;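 active = mean inhibition across valid replicates above about 65%, limit read from the data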;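 also: pathway switched on by Shh-conditioned medium diluted 1 in 25 in low serum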
# MITF inhib – inhibitors of MITF | TRPM1 promoter luciferase, luminescence, 24 h | inhibition, % (concentration not given with the values) | 37,000 tested, 0.28% active | AID 2240; in the data active = inhibition above about 85%;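 also: human melanocyte line stably carrying TRPM1 promoter luciferase reporter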
# A number is an active result; – = inactive; ? = inconclusive; · = no result given. A selection: hits, their analogues and other compounds. The true share with any hit is near 8.1%.
SMILES,NOMO-1 viab,Hedgehog inh,MITF inhib
C[C@@H]1CN([C@H](C)CO)C(=O)Cc2cc(NC(=O)Nc3ccc(C(F)(F)F)cc3)ccc2O[C@@H]1CN(C)Cc1ccc(C(=O)O)cc1,–,·,–
CCC(Sc1nnc(N)s1)C(=O)Nc1c(C)cccc1C (stereo not given),–,·,–
CCOc1ccc(NC(=O)Cn2cnc3scc(-c4ccc5ccccc5c4)c3c2=O)cc1,–,·,–
Cc1ccc(NC(=O)CSc2nc(C)cc(-c3ccc(Cl)cc3)n2)cc1,–,·,–
C[C@H](CO)N1C[C@H](C)[C@H](CN(C)Cc2ccc3c(c2)OCO3)Oc2ccc(NC(=O)Nc3cccc4ccccc34)cc2C1=O,98,·,–
C[C@@H]1CN([C@H](C)CO)C(=O)c2cccc(NC(=O)Nc3ccc(C(F)(F)F)cc3)c2O[C@H]1CN(C)CC1CCCCC1,?,–,–
Cc1cc(Cl)ccc1NC(=O)CN(C)S(=O)(=O)c1ccc(F)cc1,–,·,–
COc1ccc(C[C@H](N)C(=O)N[C@@H]2[C@@H](CO)OC(n3cnc4c(N(C)C)ncnc43)[C@@H]2O)cc1 (stereo not given in full),108,93,106
C=CCNC(=O)CC1CCCCC1,–,–,–
C[C@@H]1CN([C@H](C)CO)C(=O)c2cccc(NC(=O)c3ccc(-c4nccs4)cc3)c2O[C@@H]1CN(C)Cc1ccc(-c2ccccc2)cc1,–,–,–
O=C(Cc1ccccc1)c1ccccc1C(=O)NCc1cccs1,–,–,–
C[C@H](CO)N1C[C@H](C)[C@H](CN(C)CC2CC2)Oc2c(NC(=O)CCCCCC(=O)Nc3ccccc3N)cccc2C1=O,–,·,–
C[C@H]1CN([C@@H](C)CO)C(=O)c2cc(NC(=O)C3CC3)ccc2O[C@H]1CN(C)Cc1ccc(C(=O)Nc2ccccc2N)cc1,106,·,–
Cc1cc(Cl)ccc1OCC(=O)Nc1cccc(NC(=O)c2ccccc2C)c1,–,·,–
Cc1cc(C)nc(SC(C)C(=O)Nc2ccccc2)n1 (stereo not given),–,·,–
O=C(Cn1nnc(-c2ccccc2)n1)Nc1ccccc1C(=O)O,–,·,–
C[C@H]1CN([C@@H](C)CO)C(=O)c2cc(NC(=O)Nc3ccc4c(c3)OCO4)ccc2O[C@H]1CN(C)Cc1ccc2c(c1)OCO2,93,·,–
C[C@H](CO)N1C[C@H](C)[C@H](CN(C)Cc2ccc(C(F)(F)F)cc2)Oc2ccc(NC(=O)Nc3ccccc3)cc2CC1=O,86,·,–
Cn1c(SCC(=O)Nc2ccccc2C(=O)Nc2ccccc2)nc2ccccc2c1=O,–,·,–
C[C@H](CO)N1C[C@H](C)[C@H](CN(C)Cc2ccc(Cl)c(Cl)c2)Oc2ccc(NC(=O)CCC(F)(F)F)cc2CC1=O,–,–,–
C=C(C)[C@@H]1CC[C@]2(C(=O)O)CC[C@]3(C)[C@H](CC[C@@H]4[C@@]5(C)CC[C@H](O)C(C)(C)[C@@H]5CC[C@]43C)[C@@H]12,105.2,–,–
O=C(CSc1nc2ccccc2o1)Nc1ccc(Br)cc1Cl,–,·,–
COC(=O)c1ccc(CSc2nc(-c3cccs3)cc(C(F)(F)F)n2)cc1,–,–,–
Cc1cc(OCC(=O)Nc2ccccc2C(=O)NC2CCCCC2)cc(C)c1Cl,–,·,–
OC(c1cc(C(F)(F)F)nc2c(C(F)(F)F)cccc12)C1CCCCN1 (stereo not given),129.3,–,–
SMILES,NOMO-1 viab,Hedgehog inh,MITF inhib
C[C@@H]1CN([C@@H](C)CO)C(=O)c2cccc(NS(=O)(=O)c3ccc(Cl)cc3)c2O[C@@H]1CN(C)Cc1ccc(Oc2ccccc2)cc1,88,–,–
C/C(=C\CC[C@@H](C)[C@H]1CC(O)[C@@]2(C)C3CC[C@H]4C(C)(C)[C@@H](O[C@@H]5OC(CO)C(O)C(O)C5OC5OC(CO)C(O)C(O)C5O)CC[C@@]45C[C@@]35CC(O)[C@]12C)C(=O)O (stereo not given in full),–,–,–
N#Cc1c(C(F)(F)F)cc(-c2ccco2)nc1SCC(=O)Nc1cccc(C(F)(F)F)c1,–,·,–
C=CCC1C(=O)N(S(=O)(=O)c2ccc(Cl)cc2)N=C1CCC (stereo not given),110,?,–
Cc1nnc(N2C(=O)C(=O)C(C(=O)c3ccco3)C2c2cccc(Oc3ccccc3)c2)s1 (stereo not given),–,·,–
C=C1C2CC[C@@]3(C)[C@H](c4ccoc4)OC(=O)C[C@]13O[C@H]1CC(=O)C(C)(C)C(CC(=O)OC)[C@@]21C (stereo not given in full),–,–,–
CNC[C@H]1Oc2c(NC(=O)c3nc4ccccc4s3)cccc2C(=O)N([C@H](C)CO)C[C@@H]1C,97,–,–
O=C(NCCCN1CCOCC1)c1cccc([N+](=O)[O-])c1,–,·,–
C[C@@H]1CN([C@H](C)CO)C(=O)Cc2cc(NC(=O)Nc3ccc(C(F)(F)F)cc3)ccc2O[C@@H]1CN(C)Cc1ccc(C(=O)Nc2ccccc2N)cc1,138.3,·,–
CCn1c2ccccc2n2c(SCC(=O)Nc3ccc(Cl)cc3)nnc12,–,·,–
NNC(=O)CCCSc1nc2ccccc2s1,–,–,–
c1nc(NCC2CCCO2)c2sc3nc(N4CCCCC4)c4c(c3c2n1)CCCC4 (stereo not given),–,·,–
